Source: PubChem BioAssay
The full list was thinned out, with hits kept by preference.
ROS inducer = raises reactive oxygen species in U2OS cancer cells; U2OS ROS induction, H2DCF-DA fluorescence; ROS induction (% of piperlongumine), % at 10 µM; hit rate 2% among 46,000; in the data active means ROS induction above about 79%, passing the limit was not always enough;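 further: 0% = DMSO vehicle median and 100% = reference compound median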
NOMO-1 viab = STK33 inhibitor candidate reducing NOMO-1 cell viability; AID 2330; inhibition, % (test concentration not listed); hit rate 7.5% among 37,000; NOMO-1 AML viability, CellTiter-Glo luminescence, 72 h; in the data active means inhibition above about 80%
The depositor's hits bear a star; ? = inconclusive; . = not tested or not shown.

SMILES | ROS inducer | NOMO-1 viab
C[C@@H]1CN([C@H](C)CO)C(=O)c2cc(NC(=O)Nc3ccc(C(F)(F)F)cc3)ccc2O[C@H]1CN(C)Cc1ccc(Cl)c(Cl)c1 | -4.9 | 122.5*
C[C@@H]1CCCCO[C@@H](CN(C)S(=O)(=O)c2ccccc2)[C@@H](C)CN([C@H](C)CO)C(=O)c2cc(NC(=O)Nc3ccc(F)cc3)ccc2O1 | 104.8* | 40.4
Cc1cc(C)c(NC(=S)NC(=O)c2ccccc2)c(C)c1 | 30.6 | 62.9
COc1ccc(NC(=O)N(C)C[C@H]2Oc3ccc(NC(=O)CCCCCC(=O)Nc4ccccc4N)cc3CC(=O)N([C@@H](C)CO)C[C@H]2C)cc1 | 46.6 | 23.7
C[C@H](CO)N1C[C@H](C)[C@@H](CN(C)CC2CCCCC2)Oc2c(NC(=O)Nc3ccc(C(F)(F)F)cc3)cccc2C1=O | 14.7 | 120.6*
CCc1ccc(C(Nc2ccccn2)c2cc(Cl)c3cccnc3c2O)cc1 (stereo not drawn) | 28.2 | 123.3*
Cc1noc(C)c1S(=O)(=O)Nc1ccc2c(c1)C(=O)N([C@@H](C)CO)C[C@@H](C)[C@@H](CN(C)Cc1ccc(Oc3ccccc3)cc1)O2 | 13.7 | 101.8*
Cc1ccc(S(=O)(=O)Nc2ccc3c(c2)C(=O)N([C@@H](C)CO)C[C@H](C)[C@H](CN(C)Cc2ccc(Oc4ccccc4)cc2)O3)cc1 | 2.8 | 16.4
C[C@H]1CN([C@@H](C)CO)C(=O)c2cc(NC(=O)C3CCCCC3)ccc2O[C@H]1CN(C)C(=O)Nc1cccc2ccccc12 | 6.7 | -2.0
COc1ccc(CN(C)C[C@H]2Oc3ccc(NC(=O)Nc4ccc(OC)cc4)cc3CC(=O)N([C@H](C)CO)C[C@H]2C)cc1 | 1.7 | -6.8
C[C@@H]1CN([C@@H](C)CO)C(=O)CCCn2cc(nn2)CO[C@@H]1CN(C)C(=O)Nc1ccc(C(F)(F)F)cc1 | -3.2 | .
CS(=O)(=O)N1CCN(CC(O)Cn2c3ccc(Cl)cc3c3cc(Cl)ccc32)CC1 (stereo not drawn) | . | 20.2
COc1ccc(NC(=O)Nc2cccc3c2O[C@@H](CN(C)Cc2ccc(Oc4ccccc4)cc2)[C@H](C)CN([C@H](C)CO)C3=O)cc1 | 16.8 | 24.2
C[C@@H]1CN([C@H](C)CO)C(=O)c2cccc(NC(=O)Nc3ccc(C(F)(F)F)cc3)c2O[C@@H]1CN(C)C(=O)NC1CCCCC1 | 37.5 | 117.1*
CC(C)NC(=O)Nc1ccc2c(c1)C(=O)N([C@H](C)CO)C[C@H](C)[C@H](CN(C)C(=O)Cc1ccccc1)OCCCC[C@@H](C)O2 | 6.4 | -6.2
C[C@@H]1CN([C@@H](C)CO)C(=O)c2cc(NS(=O)(=O)c3ccc(F)cc3)ccc2O[C@H]1CN(C)Cc1ccc(C(F)(F)F)cc1 | 28.4 | 50.6
COc1cc2oc(-c3ccc(O)cc3)cc(=O)c2c(O)c1OC | 62.7 | 41.8
C[C@@H]1CN([C@H](C)CO)C(=O)c2cc(N(C)C)ccc2O[C@@H]1CN(C)Cc1ccc(C(=O)Nc2ccccc2N)cc1 | 36.8 | 109.7*
Cc1ccc(S(=O)(=O)N2CCN(S(=O)(=O)c3ccc(C)cc3)C2)cc1 | 14.1 | .
CC(=O)C1=C(C)Nc2ncnn2C1c1ccccc1[N+](=O)[O-] (stereo not drawn) | -4.1 | -11.2
C[C@H]1CN([C@@H](C)CO)C(=O)Cc2cc(NC(=O)Cn3cnnn3)ccc2O[C@H]1CN(C)C(=O)Nc1cccc2ccccc12 | -0.5 | -5.5
CCc1ccc[n+](OC(=O)N(CC)CC)c1 | 10.5 | 101.6*
CC(=O)Oc1ccc(O)cc1 | -5.8 | 69.0
CCc1cc(C)cc(OCCn2cc(C=C3C(=O)NC(=O)NC3=O)c3ccccc32)c1 | 25.6 | 121.5*
C[C@H](CO)N1C[C@H](C)[C@H](CN(C)Cc2ccc(Oc3ccccc3)cc2)Oc2ccc(NS(=O)(=O)c3cccs3)cc2CC1=O | 21.6 | 31.7
SMILES | ROS inducer | NOMO-1 viab
C[C@H]1CN([C@@H](C)CO)C(=O)c2cccc(NC(=O)Nc3cccc4ccccc34)c2O[C@@H]1CN(C)S(C)(=O)=O | 1.5 | 20.4
O=C(N/N=C/c1ccc(O)c2ccccc12)c1ccccn1 | 23.2 | .
N#Cc1cc2c(nc1SCC(=O)Nc1cccc(F)c1)CCCCC2 | -0.3 | ?
Cc1noc(C)c1NC(=O)Nc1ccc2c(c1)C(=O)N([C@H](C)CO)C[C@H](C)[C@@H](CN(C)Cc1ccc(C(=O)Nc3ccccc3N)cc1)O2 | 1.1 | -18.8
COc1ccc2c(c1OC)CN(C)CCc1cc3c(cc1C(=O)C2)OCO3 | -5.0 | 5.9
OC(CNC1CCCC1)Cn1c2ccc(Cl)cc2c2cc(Cl)ccc21 (stereo not drawn) | . | 119.0*
CC1(C)CC[C@]2(C(=O)O[C@@H]3O[C@H](CO)[C@@H](O)[C@H](O)[C@H]3O)CC[C@]3(C)C(=CCC4[C@@]5(C)CC[C@H](OC6O[C@H](CO)[C@@H](O)[C@H](O[C@@H]7O[C@H](CO)[C@@H](O)[C@H](O)[C@H]7O)[C@H]6O)C(C)(C)C5CC[C@]43C)[C@@H]2C1 (stereo partly drawn) | 7.7 | .
COC(=O)CCS(=O)(=O)c1cccc2c(S(=O)(=O)CCC(=O)OC)cccc12 | 7.7 | 124.2*
COC(=O)c1ccccc1NC(=O)CN(c1cccc(F)c1)S(C)(=O)=O | . | -4.5
CC1CCC/C=C/C(=O)c2c(O)cc(O)cc2CC(=O)O1 (stereo not drawn) | 90.8* | 107.7*
C[C@H]1CN([C@@H](C)CO)C(=O)Cc2cc(NC(=O)CCC(F)(F)F)ccc2O[C@H]1CN(C)Cc1ccc(-c2ccccc2)cc1 | 2.8 | 30.9
COc1ccc(-c2nnc(Nc3cccc(C(F)(F)F)c3)c3ccccc23)cc1 | 23.0 | 115.8*
C[C@@H]1CN([C@H](C)CO)C(=O)c2cc(NS(=O)(=O)c3ccc(F)cc3)ccc2O[C@@H]1CN(C)Cc1ccc(Oc2ccccc2)cc1 | -3.4 | 85.6*
C[C@H](CO)N1C[C@H](C)[C@H](CN(C)C(=O)Nc2ccc3c(c2)OCO3)Oc2ncc(C#CC(C)(C)O)cc2C1=O | 5.9 | .
CS(=O)(=O)N(CC(=O)Nc1ccc(Oc2ccccc2)cc1)C1CCCCC1 | -8.8 | 32.7
COc1ccc(CN(C)C[C@@H]2Oc3ccc(NS(=O)(=O)c4ccc(F)cc4)cc3C(=O)N([C@@H](C)CO)C[C@H]2C)cc1 | -9.3 | 6.4
C=C(CO)C(=O)O[C@H]1C[C@@]2(C)OC(=O)/C(=C/C)[C@@]23CC[C@@](C)(O)CC(=O)[C@@]1(C(=C)C(=O)OC)O3 | 25.0 | .
CC1(C)C(=O)C=C[C@@]2(C)C1CC(=O)[C@]1(C)C2CC[C@@]2(C)[C@H](c3ccoc3)OC(=O)[C@H]3O[C@]321 (stereo partly drawn) | 15.4 | 88.2*
COc1cc(NC(=O)c2ccc(CSC3CCCCC3)cc2)cc(OC)c1OC | 135.1* | .
C[C@@H]1CN([C@H](C)CO)C(=O)c2cccc(NC(=O)Nc3ccc(C(F)(F)F)cc3)c2O[C@H]1CN(C)S(=O)(=O)c1cn(C)cn1 | -3.8 | 23.0
C[C@@H]1CN([C@@H](C)CO)C(=O)c2cc(N(C)C)ccc2O[C@H]1CN(C)Cc1ccc(C(=O)Nc2ccccc2N)cc1 | 15.4 | 109.7*
O=C(CSc1nc2ccccc2c(=O)[nH]1)Nc1ccc2ccccc2c1 | 1.5 | 11.1
C[C@@H]1C[C@@H](O)C2[C@@](C)(CO)CCC[C@]2(C)[C@@]1(O)CCc1ccoc1 (stereo partly drawn) | 9.1 | 26.4
C[C@H](CO)N1C[C@H](C)[C@@H](CN(C)C(=O)NC2CCCCC2)Oc2c(NC(=O)Nc3ccc(C(F)(F)F)cc3)cccc2C1=O | 0.2 | 84.6*
C[C@H](CO)N1C[C@H](C)[C@@H](CN(C)Cc2ccc(Cl)c(Cl)c2)Oc2ccc(NC(=O)Nc3ccc(F)cc3)cc2C1=O | -2.0 | 53.0
C[C@H]1CN([C@@H](C)CO)C(=O)Cc2cc(NC(=O)Nc3ccccc3)ccc2O[C@@H]1CN(C)Cc1ccc(Cl)c(Cl)c1 | 69.1 | 31.3
